Experimental data reported in PubChem BioAssay AID1159580 (chemical genetic matrix, 2015).
“And” between values parts separate entries of the source, which are not always exact repeats. Equal entries are not always repeated. Screen size: about 5,500 compounds; about 2,000 (36%) were called active. Roughly 18% stayed inconclusive and do not appear here. Cut-off read from the data, not from the text of the source: active = normalized growth mostly below about 0.91 (no sharp cut-off); inconclusive = no clear call, values can overlap the other calls; inactive = mostly above about 0.92. The list shows a part of the results.

Experiment: chemical genetic growth profiling, strain panel (AID 1159580);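 note: tested at 20 µM; growth read once vehicle control cultures reached saturation at 30 °C; 1 = growth at the plate median or of vehicle wells; lower values mean less growth of the strain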
Details: growth OD
[1] = S. cerevisiae deletion strains, locus YAL013W, strain DEP1, active compounds read low
[2] = S. cerevisiae deletion strains, locus YAL040C, strain CLN3, active compounds read low
[3] = S. cerevisiae deletion strains, locus YCL061C, strain MRC1 (second series), active compounds read low
[4] = S. cerevisiae deletion strains, locus YDR150W, strain NUM1, active compounds read low
[5] = S. cerevisiae deletion strains, locus YDR363W, strain ESC2, active compounds read low
[6] = S. cerevisiae deletion strains, locus YER002W, strain NOP16, active compounds read low
[7] = S. cerevisiae deletion strains, locus YJR075W, strain HOC1, active compounds read low
[8] = S. cerevisiae deletion strains, locus YMR307W, strain GAS1, active compounds read low
[9] = S. cerevisiae deletion strains, locus YNL153C, strain GIM3, active compounds read low
[10] = S. cerevisiae deletion strains, locus YNL175C, strain NOP13, active compounds read low
[11] = S. cerevisiae deletion strains, locus YNL197C, strain WHI3, active compounds read low
[12] = S. cerevisiae deletion strains, locus YNL224C, strain SQS1, active compounds read low
[13] = S. cerevisiae deletion strains, locus YOR083W, strain WHI5 (second series), active compounds read low

Measured: normalized growth

C[C@]12CCC(=O)C=C1CC[C@@H]1[C@@H]2CC[C@@]2(C)[C@H]1CC[C@]2(O)C(=O)CO
inactive: [1] 1.02 | [2] 1 | [3] 0.994 | [4] 0.994 | [5] 0.948 | [6] 0.98 | [7] 1 | [8] 1.01 | [9] 0.938 | [10] 0.969 | [11] 0.975 | [12] 0.992 | [13] 0.966 | S. cerevisiae deletion strains, locus YPL241C, strain CIN2, active compounds read low 1

O=C(O)c1cc([N+](=O)[O-])ccc1NCCCc1ccccc1
active: S. cerevisiae deletion strains, locus YDL185W, strain tfp1, active compounds read low 0.868 | S. cerevisiae deletion strains, locus YER155C, strain BEM2, active compounds read low 0.915 | S. cerevisiae deletion strains, locus YGL078C, strain dbp3, active compounds read low 0.895 | S. cerevisiae deletion strains, locus YHR094C, strain hxt1, active compounds read low 0.921 | S. cerevisiae deletion strains, locus YIL125W, strain kgd1, active compounds read low 0.861 | S. cerevisiae deletion strains, locus YIR030C, strain dcg1, active compounds read low 0.918 | S. cerevisiae deletion strains, locus YKL009W, strain mrt4, active compounds read low 0.707 | S. cerevisiae deletion strains, locus YKL068W, active compounds read low 0.873 | S. cerevisiae deletion strains, locus YKL085W, strain MDH1 (second series), active compounds read low 0.848 | S. cerevisiae deletion strains, locus YKL085W, strain MDH1, active compounds read low 0.848 | S. cerevisiae deletion strains, locus YMR078C, strain ctf18, active compounds read low 0.903 | S. cerevisiae deletion strains, locus YNL250W, strain rad50, active compounds read low 0.851 | S. cerevisiae deletion strains, locus YNL271C, strain bni1, active compounds read low 0.874 | S. cerevisiae deletion strains, locus YNL298W, strain CLA4, active compounds read low 0.753 | S. cerevisiae deletion strains, locus YOL147C, strain pex11, active compounds read low 0.931 | S. cerevisiae deletion strains, locus YPR119W, strain clb2, active compounds read low 0.924 | S. cerevisiae deletion strains, locus YPR141C, strain kar3, active compounds read low 0.872
inactive: [1] 0.994 | [2] 0.958 | S. cerevisiae deletion strains, locus YBR021W, strain FUR4, active compounds read low 0.892 | S. cerevisiae deletion strains, locus YBR229C, strain ROT2, active compounds read low 0.959 | S. cerevisiae deletion strains, locus YCL029C, strain bik1, active compounds read low 0.931 | [3] 1.01 | S. cerevisiae deletion strains, locus YDL035C, strain GPR1, active compounds read low 0.953 | S. cerevisiae deletion strains, locus YDL074C, strain BRE1, active compounds read low 0.972 | S. cerevisiae deletion strains, locus YDL101C, strain DUN1, active compounds read low 0.984 | S. cerevisiae deletion strains, locus YDL134C, strain PPH21, active compounds read low 0.966 | S. cerevisiae deletion strains, locus YDL192W, strain arf1, active compounds read low 0.941 | S. cerevisiae deletion strains, locus YDR101C, strain arx1, active compounds read low 0.933 | [4] 1.01 | S. cerevisiae deletion strains, locus YDR162C, strain NBP2, active compounds read low 0.953 | S. cerevisiae deletion strains, locus YDR318W, strain mcm21, active compounds read low 0.939 | [5] 0.987 | S. cerevisiae deletion strains, locus YDR388W, active compounds read low 0.928 | S. cerevisiae deletion strains, locus YDR502C, strain sam2, active compounds read low 0.94 | S. cerevisiae deletion strains, locus YEL061C, strain CIN8, active compounds read low 0.97 | [6] 0.954 | S. cerevisiae deletion strains, locus YER110C, active compounds read low 0.932 | S. cerevisiae deletion strains, locus YER167W, strain BCK2, active compounds read low 0.943 | S. cerevisiae deletion strains, locus YGL086W, strain mad1, active compounds read low 0.985 | S. cerevisiae deletion strains, locus YGL248W, strain PDE1, active compounds read low 0.984 | S. cerevisiae deletion strains, locus YGR078C, strain PAC10, active compounds read low 0.986 | S. cerevisiae deletion strains, locus YGR135W, strain pre9, active compounds read low 0.933 | S. cerevisiae deletion strains, locus YGR252W, strain gcn5, active compounds read low 0.893 | S. cerevisiae deletion strains, locus YHR030C, strain SLT2, active compounds read low 0.941 | S. cerevisiae deletion strains, locus YHR079C, strain IRE1 (second series), active compounds read low 0.934 | S. cerevisiae deletion strains, locus YHR129C, strain ARP1, active compounds read low 0.952 | S. cerevisiae deletion strains, locus YHR200W, strain rpn10, active compounds read low 0.922 | S. cerevisiae deletion strains, locus YIL066C, strain RNR3, active compounds read low 0.983 | S. cerevisiae deletion strains, locus YIL073C, strain SPO22, active compounds read low 0.829 | S. cerevisiae deletion strains, locus YJL095W, strain BCK1, active compounds read low 1.01 | S. cerevisiae deletion strains, locus YJL134W, strain LCB3, active compounds read low 0.944 | S. cerevisiae deletion strains, locus YJL168C, strain set2, active compounds read low 0.94 | S. cerevisiae deletion strains, locus YJL187C, strain SWE1 (second series), active compounds read low 0.996 | S. cerevisiae deletion strains, locus YJR043C, strain POL32, active compounds read low 0.987 | [7] 1 | S. cerevisiae deletion strains, locus YKL190W, strain CNB1, active compounds read low 0.967 | S. cerevisiae deletion strains, locus YKR001C, strain vps1, active compounds read low 0.934 | S. cerevisiae deletion strains, locus YLR039C, strain RIC1, active compounds read low 0.973 | S. cerevisiae deletion strains, locus YLR058C, strain SHM2, active compounds read low 0.964 | S. cerevisiae deletion strains, locus YLR102C, strain apc9, active compounds read low 0.93 | S. cerevisiae deletion strains, locus YLR262C, strain YPT6, active compounds read low 0.933 | S. cerevisiae deletion strains, locus YLR268W, strain sec22, active compounds read low 0.957 | S. cerevisiae deletion strains, locus YLR330W, strain CHS5, active compounds read low 0.927 | S. cerevisiae deletion strains, locus YLR342W, strain FKS1 (second series), active compounds read low 0.952 | S. cerevisiae deletion strains, locus YLR371W, strain rom2, active compounds read low 0.951 | S. cerevisiae deletion strains, locus YLR418C, strain cdc73, active compounds read low 0.901 | S. cerevisiae deletion strains, locus YML016C, strain PPZ1, active compounds read low 0.958 | S. cerevisiae deletion strains, locus YML032C, strain rad52, active compounds read low 0.968 | S. cerevisiae deletion strains, locus YML124C, strain tub3, active compounds read low 0.935 | S. cerevisiae deletion strains, locus YMR223W, strain ubp8, active compounds read low 0.945 | S. cerevisiae deletion strains, locus YMR263W, strain SAP30, active compounds read low 1.01 | [8] 0.945 | S. cerevisiae deletion strains, locus YNL067W, strain RPL9B, active compounds read low 0.998 | S. cerevisiae deletion strains, locus YNL128W, strain TEP1, active compounds read low 0.974 | [9] 1.03 and 0.971 | [10] 0.95 | [11] 0.949 | [12] 0.945 | S. cerevisiae deletion strains, locus YNL233W, strain BNI4, active compounds read low 1 | S. cerevisiae deletion strains, locus YNL307C, strain MCK1, active compounds read low 0.939 | S. cerevisiae deletion strains, locus YNL322C, strain KRE1, active compounds read low 0.968 | S. cerevisiae deletion strains, locus YNR052C, strain pop2, active compounds read low 0.949 | S. cerevisiae deletion strains, locus YOL006C, strain TOP1, active compounds read low 1.07 | S. cerevisiae deletion strains, locus YOL012C, strain htz1 0.889 | S. cerevisiae deletion strains, locus YOR061W, strain CKA2, active compounds read low 0.972 | S. cerevisiae deletion strains, locus YOR069W, strain VPS5, active compounds read low 0.958 | [13] 0.978 | S. cerevisiae deletion strains, locus YOR136W, strain idh2, active compounds read low 0.993 | S. cerevisiae deletion strains, locus YOR144C, strain elg1, active compounds read low 0.939 | S. cerevisiae deletion strains, locus YOR184W, strain ser1, active compounds read low 0.948 | S. cerevisiae deletion strains, locus YOR316C, strain cot1, active compounds read low 0.945 | S. cerevisiae deletion strains, locus YPL055C, strain LGE1, active compounds read low 1.01 and 1.02 | S. cerevisiae deletion strains, locus YPR163C, strain tif3, active compounds read low 0.925 | S. cerevisiae deletion strains, locus YPR167C, strain met16, active compounds read low 0.943 | S. cerevisiae deletion strains, strain wtn01, active compounds read low 0.967 | S. cerevisiae strains, strain wild type, active compounds read low 0.963
